# Source: PubChem BioAssay (SRMLSC)
# Shown are actives, neighbours in structure and some others; about 6.5% of the full set was active somewhere.
# Abs 340nm = compound light absorbance at 340 nm, profiling panel, artefact control, biochemical, MLSMR library, data from PS, PMK, MK assays; compound absorbance at 340 nm, fold over control; fold change at 10 µM; 65,000 tested, under 10 active;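 active = at 10 µM dose, initial 340 nm absorbance at least 2 fold that of control wells; inactive = change under 2 fold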;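 note: initial absorbance extrapolated from kinetic A340 decline of NADH oxidation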
# DPM-DC inhibit = S. pneumoniae DPM-DC inhibitors, primary screen, biochemical, PK/LDH-coupled NADH fluorescence. 0.49% of 65,000 active. diphosphomevalonate decarboxylase (Streptococcus pneumoniae D39). purified DPM-DC. calls only at 10 µM;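 active = the 320 compounds with the highest percent inhibition in the single-dose primary screen, excluding strongly autofluorescent ones, cut at about 32% in these data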;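 note: kinetic rate of NADH fluorescence loss reporting ADP formed by the decarboxylase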
# Spn MK inh = S. pneumoniae MK inhibitors, primary screen, biochemical, PK/LDH-coupled NADH absorbance; inhibition, % at 10 µM; 0.48% of 65,000 active; mevalonate kinase [Streptococcus pneumoniae D39]; purified MK, PK/LDH-coupled NADH absorbance 340 nm; AID 555, 2006;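 active = ranked among the strongest by inhibition in the single 10 µM screen, a fixed top-ranked set picked for dose follow-up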
# NADH coupling = inhibitors of PK/LDH coupling enzymes, profiling panel, artefact control, biochemical, MLSMR library | coupled PK/LDH NADH assays, four targets | IC50, µM (doses to about 10 µM) | 0.02% of 65,000 active | AID 774, 2007;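 active = single-dose screening hits from any of four coupled enzyme assays that gave an IC50 when retested across doses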;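 note: the DPM-DC format reads NADH fluorescence rather than 340 nm absorbance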
# Spn PMK inh = S. pneumoniae PMK inhibitors, primary screen, biochemical, mevalonate pathway, pilot trial included; phosphomevalonate kinase (Streptococcus pneumoniae D39); purified PMK, PK/LDH-coupled NADH absorbance 340 nm; inhibition, % at 10 µM; 0.49% of 65,000 active;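 active = top-ranked compounds by inhibition in the single 10 µM screen, taking a fixed number of the strongest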
# Fluor 339 460 = intrinsic fluorescence of library compounds, ex339/em460 – biochemical, MLSMR library, data from DPM-DC assay, artefact control, profiling panel. compound autofluorescence, ex339/em460 nm, NADH buffer; stronger effect = higher value; 1 = no-compound wells, NADH background. fluorescence fold increase at 10 µM. 5.5% of 65,000 active. AID 709, 2007;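 active = at 10 µM, mean starting fluorescence two-fold or more over control wells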;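 note: signal is the first read of a kinetic run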
# Numbers stand for hits; 0 = inactive; - = no result shown; + = active, no number.
SMILES,Abs 340nm,DPM-DC inhibit,Spn MK inh,NADH coupling,Spn PMK inh,Fluor 339 460
N#CCCCn1c(-c2ccccc2)noc1=O,0,0,0,0,0,0
COc1ccccc1C(=O)NCCc1nc2ccccc2n1C,0,0,+,0,0,0
CN(C)C(=O)CSc1nnc(-c2cc(-c3cccs3)nc3ccccc23)o1,0,-,0,0,0,4.92
CCOC(=O)c1c(C)oc2ccc(O)c(CN3CCCCC3)c12,0,0,0,0,0,0
CN(Cc1ccccc1)c1oc(-c2ccco2)nc1C#N,0,-,0,0,0,3.94
Cc1ccc(S(=O)(=O)NC2=NCCC2)cc1,0,0,0,0,0,0
COc1ccc2cc3cc(C(=O)Nc4ccccc4N4CCN(C)CC4)oc3nc2c1,0,0,0,0,0,0
COc1cc(OC)c(C2=NOC(C(=O)O)C2)cc1Cl (stereo not given),0,0,0,0,0,0
Cc1cccc(C2Nc3ccccc3C(=O)N2c2ccccc2)n1 (stereo not given),0,-,0,0,0,2.16
CC(C)CNS(=O)(=O)c1ccccc1C(=O)N1CCCCC1,0,0,0,0,0,0
CCOC(=O)N1CCN(C(=O)c2cn(C)c(=O)c3c2c2ccccc2n3C)CC1,0,0,0,0,0,3.5
CCOC(=O)CSc1nc(-c2ccncc2)ccc1C#N,0,0,0,0,0,0
CSc1ncc(Cl)c(C(=O)Nc2nnc(SC)s2)n1,0,+,0,0,0,0
O=C(Nc1nnc(-c2cccs2)o1)c1cccc(C(F)(F)F)c1,0,0,0,0,0,0
CC(C(=O)NCc1ccccc1)N(CCN1CCOCC1)C(=O)c1snc(C(N)=O)c1N (stereo not given),0,0,0,0,0,2.4
Cc1ccc(-c2nc(NC(=O)CSc3nnc(C)s3)ns2)cc1,0,0,0,0,0,0
CC(=O)Nc1cccc(NC(=O)CSc2nnc(Cc3cccn3C)n2CCc2ccccc2)c1,0,0,0,0,0,0
O=c1c(-c2ccccc2)coc2c(CN3CCCC3)c(O)ccc12,0,-,0,0,0,3.9
CCOC(=O)C(C)Oc1ccc(=O)n(-c2ccccc2)n1 (stereo not given),0,0,0,0,0,0
COc1ccc(-c2cc(C(F)(F)F)n3ncc(C(=O)NCC4CCCO4)c3n2)cc1 (stereo not given),0,-,0,0,0,3
O=C1Nc2ccc(S(=O)(=O)NCc3ccccn3)c3cccc1c23,0,-,0,0,0,3.8
CC1(C)CC(=O)C2=C(C1)OC(N)=C(C#N)C2C1CC=CCC1 (stereo not given),0,0,0,0,0,0
COC(=O)c1nnn(CC(=O)Nc2cccc(Cl)c2C)c1C(=O)OC,0,0,0,0,0,0
CS(=O)(=O)N1CCN(C(=O)CCC2CCCC2)CC1,0,0,0,0,33.0,0
CCCCc1cc(=O)oc2cc(C)cc(OC(C)C(=O)O)c12 (stereo not given),0,-,0,0,0,3
SMILES,Abs 340nm,DPM-DC inhibit,Spn MK inh,NADH coupling,Spn PMK inh,Fluor 339 460
OCCCc1nc2n(n1)C(c1ccccc1)C=C(c1ccc(F)cc1)N2 (stereo not given),0,0,0,0,0,2
CCOC(=O)C1CCCN(c2ncnc3c2[nH]c2cccc(OC)c23)C1 (stereo not given),0,-,0,0,0,3.7
CCCN(CC(=O)c1cc(C)n(C)c1C)S(=O)(=O)c1cccc(C(F)(F)F)c1,0,+,0,0,0,2.9
CCN(CC)c1nc(C)c2c(c1C#N)CC(C)(C)OC2,0,0,0,0,0,0
Cc1nc(NCCCO)c(C#N)c2c1COC(C)(C)C2,0,-,0,0,0,2.29
CS(=O)(=O)N(CC(=O)N1CCc2ccccc2C1)c1ccc2c(c1)OCO2,0,0,0,0,0,0
Cc1cc(C)n(-c2nc(NCCO)c3c4c(sc3n2)CCCC4)n1,0,0,0,0,0,0
CN(C)S(=O)(=O)Nc1ccc(NS(=O)(=O)N(C)C)c(S(=O)(=O)c2ccccc2)c1,0,0,0,0,0,0
CCOC(=O)Cn1c(=O)oc2cc(S(=O)(=O)N3CCc4ccccc43)ccc21,0,0,0,0,0,0
CNC(=O)c1ccc(-c2sc3nc(N4CCOCC4)c4c(c3c2N)CCCC4)o1,0,-,0,0,0,2.2
CCOC(=O)c1sc2c(c1C)C(c1cccs1)C1=C(CCCC1=O)N2 (stereo not given),0,-,0,0,0,4.8
Cc1cc(NC(=O)CSc2nnnn2C2CCCC2)no1,0,0,0,0,0,2.8
Cc1cc(N2CCN(C(=O)c3ccco3)CC2)n2ncnc2n1,0,0,42,0,0,0
COc1ccc(C(=O)NCCc2c[nH]c3ccccc23)cc1S(=O)(=O)N1CCOCC1,0,0,0,0,0,0
CSC(=O)CC(=O)NC(=O)c1ccccc1,0,0,0,0,0,0
COc1ccc(CCNC(=O)C2CCN(S(=O)(=O)c3cnc[nH]3)CC2)cc1OC,0,0,0,0,0,0
O=P(C1=C(N2CCOCC2)/C(=C\c2ccccc2)CC1)(N1CCOCC1)N1CCOCC1,0,0,0,0,0,0
CC(C)Cn1cc(C(=O)N2CCOCC2)c2c3ccccc3n(C)c2c1=O,0,0,0,0,0,2.6
CCCC(=O)Nc1nn(C)c2nc3c(C)cccc3cc12,0,0,0,0,0,0
CCOC(=O)N1CCC(NC(=O)c2ccc3c(c2)sc2nc(-c4cccc(OC)c4)cn23)CC1,0,0,0,0,0,0
CCOC(=O)c1nn(-c2ccccc2C)c(=O)c(C#N)c1C,0,0,0,0,0,0
COc1cccc2[nH]c3c(N4CCCCC4)ncnc3c12,0,-,0,0,0,3.7
CCOc1ccccc1N1CCN(S(=O)(=O)c2ccc3c4c(cccc24)C(=O)N3)CC1,0,0,0,0,0,0
COc1cccc(CC(NC(C)=O)C(=O)NC2CCN(c3nc(C)cc(C)c3C#N)CC2)c1 (stereo not given),0,0,0,0,0,0
